Screens (PubChem BioAssay)
Cy5 interf NS3h = enhances or quenches Cy5 fluorescence in NS3h assay | Cy5-dT15 DNA with NS3h, fluorescence interference; actives lie on both sides; signal over control mean, under 1 quenches | fluorescence interference ratio at 100 µM | 6% of 16,000 active;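 active = compound fluorescence over control fluorescence at most 0.8, a quencher, or at least a set upper limit, an enhancer; inactive = ratio between 0.8 and the set upper limit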
HCV NS3h FP = hepatitis C NS3 helicase inhibition, primary screen | inhibition, % at 100 µM | NS3h Cy5-dT15 DNA binding, fluorescence polarization | 1.6% of 16,000 active | AID 687043;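 active = inhibition above the average over every tested compound plus 3 SD, cut at about 40% in these data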
An asterisk follows results filed as active. Rows were chosen to be rich in hits. Some 7.6% of all compounds tested hit in one or more screens of this group.

SMILES	Cy5 interf NS3h	HCV NS3h FP
COC(=O)CNC(=O)c1ccc(NC(C)=O)cc1	1	0
Cc1ccc(C(=O)O/N=C(/N)c2ccc(Br)cc2)cc1[N+](=O)[O-]	0.78*	18
CCN(CC)Cc1c(O)ccc2occ(C(=O)c3cccs3)c12	1.1	-4
Cc1ccc(C(=O)N(Cc2ccccc2)Cc2ccccc2)cc1[N+](=O)[O-]	0.93	-12
CCOc1ccccc1/C=C1/C(=O)NN(c2ccc(C)c(Cl)c2)C1=O	0.74*	14
O=C(/C=C/c1ccc(-c2cccc(Cl)c2)o1)c1ccco1	0.98	6
Cc1ccccc1NC(=O)c1ccc(OCC(C)C)cc1	0.76*	12
O=C(CSc1cccc2cccnc12)OCC(=O)c1ccccc1	0.93	-10
CCc1c(C)nc2c(C)c(-c3ccc(C)cc3)[nH]n2c1=O	1.1	-2
CC(=O)n1nc(C)c2c1CC(C)(C)CC2=O	1.1	0
CN(C)c1cccc(C(=O)NC2CCCCCC2)c1	1.1	8
O=C(NCc1ccco1)c1cc2nc(-c3ccccc3)cc(C(F)(F)F)n2n1	1.1	1
O=C(CSc1cc(Cl)ccc1Cl)Nc1cccc(C(F)(F)F)c1	0.89	-4
CCN(Cc1ccccc1)C(=O)c1cc(C(=O)OC)cc([N+](=O)[O-])c1	0.66*	9
Cc1ccc(C2CC(C(F)(F)F)n3nc(C(=O)N4CCN(c5ccc(F)cc5)CC4)cc3N2)cc1 (stereo not drawn)	0.92	6
Cc1ccc(N2CC(C(=O)Nc3cccc(Cl)c3C)CC2=O)cc1 (stereo not drawn)	0.86	4
S=C(Nc1ccc2nc(-c3ccccc3)c(-c3ccccc3)nc2c1)N1CCN(c2ccccn2)CC1	0.95	10
COc1cc(/C=C(/C#N)C(=O)Nc2ccc(Cl)cc2)ccc1OC(C)C	0.98	0
CN(CCOC(=O)C(C)(c1ccccc1)c1ccccc1)C(C)(C)C	0.76*	6
Cc1cc(C)cc(NC(=O)C(=O)NCc2ccco2)c1	1	6
O=C1S/C(=C\c2cccs2)C(=O)N1c1ccccc1	0.64*	1
CSc1ccccc1N1C(=O)C2CC(C)=C(C)CC2C1=O (stereo not drawn)	1	0
C/C(=N\n1cnnc1)c1ccc(NS(=O)(=O)c2ccc(Br)cc2)cc1	1.1	4
CCCCOC(=O)c1cccc(-c2ccc(/C=C3\C(=O)N(c4ccc(S(N)(=O)=O)cc4)N=C3C)o2)c1	1	-1
O=C(c1ccc(S(=O)(=O)N2CCCC2)cc1)N1CCN(c2ccccc2)CC1	0.91	4
SMILES	Cy5 interf NS3h	HCV NS3h FP
CC(=O)Nc1ccc2oc(-c3cccc(Cl)c3)nc2c1	1.2*	-20
COC(=O)c1c(C)oc2ccc(OCc3ccc(Cl)cc3)cc12	0.99	13
COc1ccc(N(CC(=O)Nc2ccccc2Br)S(C)(=O)=O)c(OC)c1	0.98	7
O=[N+]([O-])c1cccc(C2=Nc3ccc([N+](=O)[O-])cc3ON2)c1	0.74*	2
COc1ccc(NC(=O)c2ccc(N3C(=O)CCC3=O)cc2)cc1	1	10
O=C(Nc1ccccc1C(=O)N1CCOCC1)c1ccc([N+](=O)[O-])cc1	0.96	0
Cc1cccc(OCCNc2cc(Cl)ccc2[N+](=O)[O-])c1	0.82	14
CCC(C)C(C(=O)Nc1ccc(C(=O)OC)cc1)N1C(=O)c2ccccc2C1=O (stereo not drawn)	0.92	9
O=C(c1cc(N2CCOCC2)c(F)cc1[N+](=O)[O-])N1CCOCC1	0.68*	15
O=C1NN(c2ccccc2)C(=O)/C1=C/c1cccc(Cl)c1Cl	0.99	47*
CCC(C(=O)Nc1nc2ccccc2s1)c1ccccc1 (stereo not drawn)	1.1	-6
CCCS(=O)(=O)c1c(S(=O)(=O)CCC)c2ccccn2c1C(=O)c1ccc([N+](=O)[O-])cc1	1.1	13
COc1ccc(/C(C)=N/N2CCN(Cc3ccc(Cl)cc3)CC2)cc1OC	0.68*	19
Nc1ccc(Oc2ccc(N)c(N)c2)cc1	0.19*	-10
C=CCN1C(=O)/C(=C/c2ccccc2OCc2ccccc2Cl)SC1=S	0.65*	10
Cc1c(N(C(=O)c2ccc(F)cc2)C(C)C)c(=O)n(-c2ccccc2)n1C	1.1	3
CC1=C(C(=O)Nc2ccc(C)c(Cl)c2)C(c2cccc([N+](=O)[O-])c2)NC(=O)N1 (stereo not drawn)	0.9	1
O=C(O)c1ccc(NC(=O)c2ccc(Cl)c([N+](=O)[O-])c2)cc1	0.9	10
Cc1ccc(-c2nc3ccccn3c2NC(=O)c2ccccc2)cc1	0.78*	20
CC(C)(C)c1ccc(OCC(=O)Nc2cccc(OC(F)(F)F)c2)cc1	1	7
Cc1ccc(-n2nc(C)c(-c3cccc([N+](=O)[O-])c3)c2C)cc1Cl	0.65*	7
Cc1ccc(S(=O)(=O)Nc2cc(Cl)c(O)c(Cl)c2)cc1	0.99	-4
O=C(Nc1ccc(-c2nc3ccc(NC(=O)c4ccccc4[N+](=O)[O-])cc3[nH]2)cc1)c1ccccc1[N+](=O)[O-]	0.97	6
CC(O)c1cccc(NC(=O)c2cc3n(n2)C(C(F)(F)F)CC(c2ccc(F)cc2)N3)c1 (stereo not drawn)	0.96	15
O=C1C2C3C=CC(C4CC34)C2C(=O)N1c1ccc(Cl)cc1 (stereo not drawn)	0.92	-4
SMILES	Cy5 interf NS3h	HCV NS3h FP
CCOC(=O)c1ccc(NC(=O)CCCCCN2C(=O)/C(=C/c3ccc(Cl)cc3)SC2=S)cc1	1.1	11
Cc1cccc(NC(=O)CSc2nc3ccc(C)cc3[nH]2)c1	0.65*	16
COC(=O)/C=C1\Nc2cc([N+](=O)[O-])ccc2NC1=O	0.72*	12
COC(=O)c1cccc(-c2ccc(C=C3C(=O)N(C)C(=O)N(C)C3=O)o2)c1	1.1	7
CCOc1ccccc1NC(=O)CN(c1ccc(C)cc1)S(=O)(=O)c1ccc(OC)c(OC)c1	0.97	15
COc1ccc(C2Nc3ccccc3C(=O)N2Cc2ccco2)cc1COc1cccc(C)c1C (stereo not drawn)	0.94	0
O=C(Nc1ccccc1)C(=O)Nc1ccc(F)cc1	0.96	8
COC(=O)c1ccccc1NC(=O)c1ccccc1NC(=O)c1ccc(OC)cc1	1	9
COC(=O)c1ccc(NC(=O)c2ccc(F)cc2)cc1	1.1	9
O=C1C2C3CCC(O3)C2C(=O)N1c1ccccc1 (stereo not drawn)	1	-1
COc1ccccc1OCCOc1ccccc1/C=C1/SC(=S)N(C)C1=O	1	9
Cc1cc(C)c(-n2c(O)c(C=C3C=Nc4ccccc43)c(=O)[nH]c2=O)c(C)c1	1	3
O=C(COc1ccccc1)C(=C(O)c1ccccc1)c1nc2ccccc2[nH]1	1.4*	-23
O=C(O)CCC(C(=O)O)N1C(=O)/C(=C\C(Cl)=C/c2ccc([N+](=O)[O-])cc2)SC1=S (stereo not drawn)	0.63*	12
O=C(/C=C/c1ccc(/C=C/C(=O)c2cccc(N3C(=O)C=CC3=O)c2)cc1)c1cccc(N2C(=O)C=CC2=O)c1	1	16
Cc1ccc(SCC(=O)Nc2cccc([N+](=O)[O-])c2)cc1	0.95	13
CCOc1ccccc1NC(=O)c1c(NC(=O)c2cccs2)sc2c1CCCC2	1	41*
C/C(=C\C(=O)NCC1(c2ccccc2)CCCC1)c1ccccc1	1.1	16
COc1ccccc1C(=O)Nc1ccc(-c2cc3ccccc3oc2=O)cc1	0.76*	-30
CCN1C(=O)/C(=C\c2ccccc2OCCOc2cccc(OC)c2)SC1=S	1	7
O=C1NC(=O)C(=Cc2ccccc2OCCOc2ccccc2)C(=O)N1	1	30
COc1ccc(OC)c(NC(=O)/C(=C/c2ccccc2)c2ccccc2)c1	0.61*	4
